pPAFAH inh: inhibitors of human plasma PAF acetylhydrolase (pPAFAH). Q13093. recombinant pPAFAH, FP-rhodamine probe fluorescence polarization. inhibition, % at 3.39 µM. 330,000 tested, 1.5% active;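 active = inhibition above the mean inhibition across the screen plus 3 SD, cut at about 25% in these data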;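 also: inhibitors block binding of the rhodamine activity-based probe so polarization drops; 0% = enzyme with DMSO and 100% = wells lacking pPAFAH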
Target sequence (Q13093 whole entry, looked up): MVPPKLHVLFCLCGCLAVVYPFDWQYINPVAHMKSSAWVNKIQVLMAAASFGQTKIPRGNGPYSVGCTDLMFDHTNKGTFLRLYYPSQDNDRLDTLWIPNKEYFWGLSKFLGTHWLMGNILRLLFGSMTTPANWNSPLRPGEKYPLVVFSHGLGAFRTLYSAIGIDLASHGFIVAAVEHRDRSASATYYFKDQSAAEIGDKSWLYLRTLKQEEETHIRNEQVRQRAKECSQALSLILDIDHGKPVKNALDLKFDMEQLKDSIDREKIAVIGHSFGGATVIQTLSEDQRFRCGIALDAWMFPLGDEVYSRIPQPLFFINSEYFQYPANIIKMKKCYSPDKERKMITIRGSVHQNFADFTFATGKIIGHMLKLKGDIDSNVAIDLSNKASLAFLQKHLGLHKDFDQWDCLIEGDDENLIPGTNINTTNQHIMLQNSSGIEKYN
PfM18AAP inh: PfM18AAP enzyme inhibition; recombinant PfM18AAP, H-Glu-NHMec fluorogenic cleavage; inhibition, % at 7.35 µM; 290,000 tested, 1.2% active; AID 1822;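 active = inhibition above the campaign mean inhibition over all tested compounds plus 3 SD, cut at about 28% in these data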;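 also: 0% = plate median of test compound wells and 100% = 2 mM ZnCl2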
PAFAH1B2 FP inh: blocks human PAF acetylhydrolase 1b catalytic subunit 2 | 340,000 tested, 1.2% active | recombinant PAFAH1B2, FP-rhodamine activity probe, fluorescence polarization | AID 492953 | inhibition, % at 3.39 µM;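 active = inhibition above the mean of all tested compounds plus 3 SD, cut at about 24% in these data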;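 also: 0% = enzyme with DMSO and 100% = wells lacking PAFAH1B2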
Pemphigus Ab inh: blocks pemphigus antibody binding to human desmoglein-3; P32926; DSG3-coupled beads, scFv-anti-DSG3-GFP binding, flow cytometry; stronger effect = lower value; binding (percent of control), % at 10 µM; 310,000 tested, 0.48% active; AID 588358;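 active = binding more than 3 SD below its plate's average and above zero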;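 also: hits lower antibody fragment binding to DSG3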
PAFAH2 FP inh: inhibitors of human PAFAH2. Q99487. recombinant PAFAH2, FP-rhodamine activity probe, fluorescence polarization. inhibition, % at 3.39 µM. 340,000 tested, 0.99% active;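 active = inhibition above the mean over all tested compounds plus 3 SD, cut at about 30% in these data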;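 also: inhibitors block probe labeling of enzyme so polarization drops; 0% = enzyme with DMSO and 100% = wells lacking PAFAH2 protein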
PAFAH1B3 FP inh: PAFAH1B3 (human) inhibition. recombinant PAFAH1B3, FP-rhodamine probe, fluorescence polarization. 340,000 tested, 0.28% active. inhibition, % at 3.39 µM. AID 492972. Q15102;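 active = inhibition above the screen-wide average of all tested compounds plus 3 SD, cut at about 25% in these data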;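 also: 0% = enzyme with DMSO only and 100% = wells lacking PAFAH1B3 protein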
* = called active by the depositor; nt = no result shown. Compounds with a hit are over-represented: about 3.8% of the library has one in this group of screens.

SMILES	pPAFAH inh	PfM18AAP inh	PAFAH1B2 FP inh	Pemphigus Ab inh	PAFAH2 FP inh	PAFAH1B3 FP inh
O=C(Cc1ccc(S(=O)(=O)N2CCOCC2)s1)Nc1nc2c(s1)CCCC2	32*	9	-2	112	4	6
CCCn1c(CNS(=O)(=O)c2ccc(C)cc2)nc2ccccc21	-4	7	9	66*	-3	5
COC(=O)c1ccc2c(c1)SC1=C(CCCC1=O)N2	18	14	21	100	26	17
CCOC(=O)N1CCC(N2Cc3cccc(C(=O)Nc4cccc(F)c4)c3C2=O)CC1	-3	3	2	83	9	-1
C/C(=N\N=C(N)N)c1ccc(C)c(C)c1	-1	-5	-1	102	6	9
COc1ccc(-c2ccc(CCC(=O)O)n2Cc2ccco2)cc1	28*	2	3	112	8	3
COc1ccc(C(=O)/C=C/Nc2ccc(S(N)(=O)=O)cc2)cc1OC	4	-1	-1	71*	-3	10
O=C(Nn1nnnc1Nc1ccccc1)C12CC3CC(CC(C3)C1)C2	5	-6	27*	110	4	3
CCOc1ccc(/C=C/C2=Cc3c(sc(NC(=O)CSc4n[nH]c(N)n4)c3C#N)C(C)(C)C2)cc1	10	23	-5	81*	-8	-10
O=C(/C=C/c1ccccc1)NC(=S)Nc1ccc(N2CCOCC2)cc1	2	3	2	76*	-5	4
CC(C)(C)c1[nH]nc2c1C(c1cccnc1)C(C#N)=C(N)O2 (centres undefined)	3	-5	6	101	-4	7
COc1cc(/C=C(\CCC(=O)O)c2nc3ccccc3s2)ccc1OCC(=O)Nc1c(Cl)cccc1Cl	5	nt	67*	86	0	6
COC(=O)CN1C(=O)COc2ccc(S(=O)(=O)N3CCCCC3)cc21	nt	nt	nt	96	nt	nt
Nc1nc(-c2ccccc2)cs1	2	-13	39*	99	0	6
COC(=O)c1ccc(C(=O)N2CCCC(Nc3ccc(C(C)C)cc3)C2)nc1 (centres undefined)	7	9	25*	nt	0	12
Cn1c(=O)c2c(ncn2CC(=O)OCC(=O)Nc2cccc(C#N)c2)n(C)c1=O	nt	nt	nt	104	nt	nt
Cc1ccc(CNn2cnnc2SCc2ccc(F)cc2)cc1	4	4	28*	104	4	8
CC1=CS(=O)(=O)CC1SC(=S)N(C)C1CCS(=O)(=O)C1 (centres undefined)	3	-14	2	102	4	10
CCN1CCC2(CC1)Oc1c(OC)cccc1C1CC(c3cccnc3)=NN12 (centres undefined)	3	12	nt	108	nt	nt
CC(=O)Nn1cnc2c(c1=O)C1(CCCC1)Cc1ccccc1-2	7	1	25*	102	-1	16
O=C(NCC(c1ccco1)N1CCCC1)c1cccc(S(=O)(=O)Nc2ccc(Br)cc2)c1 (centres undefined)	28*	4	4	127	3	6
CCOc1ccc(N(CC(=O)NCCSCc2ccccc2)S(=O)(=O)c2ccccc2)cc1	28*	5	3	111	1	-3
COc1ccc(C2CC(=O)C=C3c4ccc(OC)cc4CCC32)cc1 (centres undefined)	nt	nt	nt	84*	nt	nt
NCCNc1ccc([N+](=O)[O-])cc1	-4	6	-1	98	-3	3
COc1ccc(C2CC(c3cccc(Br)c3)=NN2c2ccc(S(N)(=O)=O)cc2)cc1 (centres undefined)	32*	nt	2	110	-3	7
SMILES	pPAFAH inh	PfM18AAP inh	PAFAH1B2 FP inh	Pemphigus Ab inh	PAFAH2 FP inh	PAFAH1B3 FP inh
CCOc1ccccc1C(=O)OCC(=O)Nc1ncc(C(F)(F)F)cc1Cl	27*	5	4	103	4	11
Cc1ccc(C)c(S(=O)(=O)N2CCN(C(=O)/C=C/c3ccco3)CC2)c1	30*	nt	0	104	4	10
CCCCCCSc1nc(O)c(C2OC(=O)c3c2ccc(OC)c3OC)c(=O)n1CC (centres undefined)	31*	10	24	102	15	3
O=[N+]([O-])c1ccc(NN=Cc2cccc3ccccc23)nc1	nt	nt	2	124	4	1
Nc1cc(-c2ccc(Br)cc2)nn1S(=O)(=O)c1ccccc1	-2	6	-5	62*	3	0
COc1cc(C)ccc1OCc1cc(C(=O)NC(c2ccccn2)C(F)(F)F)no1 (centres undefined)	nt	nt	nt	79*	nt	nt
N/C(=N\OC(=O)CCCc1ccccc1)c1cccc([N+](=O)[O-])c1	1	-1	26*	97	-4	4
C[C@]12CCC[C@H](O1)c1c(cc3c(c1O)C(=O)c1c(O)cc(O)cc1C3=O)O2	27*	nt	15	97	30*	19
CN(CCc1ccccc1)C(=O)CC1C(=O)NCCN1Cc1ccccn1 (centres undefined)	nt	nt	nt	99	nt	nt
CCn1c(CSCc2ccc(F)cc2)nnc1SCC(=O)NCc1ccccc1	4	-12	30*	110	0	2
CC(C)Cc1ccc(C(C)CC2=CCC(CN(C)C)C2=O)cc1 (centres undefined)	nt	nt	-2	94	3	4
COc1cc(/C=C2/C(=N)N3C(=NC2=O)SN=C3S(C)(=O)=O)ccc1OS(=O)(=O)c1ccc(C)cc1	11	7	23	123	-3	-2
O=C(NCc1nnnn1-c1ccc(F)cc1)c1ccc2c(c1)OCO2	nt	nt	nt	105	nt	nt
O=C(Nc1ccc(O)cc1)c1cc2n(n1)C(C(F)(F)F)CC(c1ccco1)N2 (centres undefined)	8	7	-4	102	-7	-4
COC(=O)C(Cc1ccccc1)NC(=O)CCC(=O)NC(C)CCc1ccccc1 (centres undefined)	1	1	27*	106	-5	2
COc1cccc(CN2CCNC(=O)C2CC(=O)N(C)C2CCOCC2)c1OC (centres undefined)	-5	7	-1	100	-4	-2
Cc1cccc(NC(=O)[C@H](Cc2ccccc2)NC(=O)OCc2ccccc2)c1	3	2	4	-3.4*	-8	7
CNC(=O)Cn1nc(C)c(S(=O)(=O)N2CCOCC2)c1C	4	nt	2	nt	2	3
COn1c2c(c3c4no[n+]([O-])c4ccc31)CCCC2	0	1	-2	99	-2	8
CC(CCC(=O)NN)C1CCC2C3CCC4CC(O)CCC4(C)C3CCC12C (centres undefined)	nt	nt	-1	95	5	-5
COC(=O)[C@H](CC(C)C)NS(=O)(=O)c1ccc(F)cc1Br	nt	nt	nt	98	nt	nt
CCN(CC)c1ccc(/C=N/NC(=O)OC)c(O)c1	1	19	3	109	-1	2
Cc1ccc(Sc2ncccc2C(N)=O)cc1	-4	nt	4	105	2	2
COc1ccc(/C=N/N(c2ccccc2)c2ccccc2)cc1O	nt	3	7	99	8	15
COc1ccccc1N1CCN(C(=O)CC(NC(=O)c2ccccc2Cl)c2ccccc2)CC1 (centres undefined)	nt	nt	2	100	7	-1
